# Measured values as given in PubChem BioAssay AID1347426 (Functional Genomics Laboratory (NCATS/FGL), 2020).
# Among all 31,000 sequences or so, about 1,400 (4.5%) were called active.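 How the source made its calls: active means median seed-adjusted z-score above 1 or below -1; inactive means the rest.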 The sample as a whole holds a higher share of actives than the screen did.
# Test: Novel Modifiers of Survival Motor Neuron (SMN) Protein: Gene Identification via Genome-wide siRNA Screen
# Settings: HEK293T SMN2-luciferase reporter, siRNA knockdown, 72 h; actives lie on both sides
# Excerpt: Spinal muscular atrophy (SMA) is the most common neuromuscular autosomal recessive disorder and one of the leading genetic causes of infant death. SMA results from mutations inducing loss of function or deletion in the survival of motor neuron-1 gene (SMN1), leading to deficiency of the survival motor neuron (SMN) protein. Although a second nearly identical gene, SMN2, is retained in humans, its expression primarily produces an aberrantly spliced isoform that is largely unstable and quickly degraded. We performed a genome-wide RNAi screen using a cell-based reporter assay to identify genes and pathways that modulate SMN protein stability. The screen identified over 200 genes that led to the greatest increase or decrease in luciferase expression.
# Using HEK293T cells stably expressing a luciferase reporter that combines the promoter and splicing based cassettes in tandem with the major portion of the native SMN2 cDNA with luciferase, we performed a genome-wide RNAi screen to identify modulators of SMN protein levels. Luciferase is expressed when full-length SMN protein is generated with luminescence signal proportional to SMN protein levels. Our luciferase-based reporter assay was used to screen Ambion Silencer Select Human Druggable Genome siRNA library (10418 genes, 3 unique siRNAs per gene) using lipid-based reverse transfection.
# Briefly, 1 pmol of each siRNA was spotted to a well of a 384-well plate (Corning, Corning, NY) and 20 microL of serum-free DMEM containing […] of Lipofectamine RNAiMax (Life Technologies, Carlsbad, CA) was then added to each well. Transfected cells were maintained at 37 degrees C in 5% CO2 for 72 hours, 20 microL of ONE-Glo Reagent (Promega) was added to wells for luciferase quantification. Raw luminescence reads were normalized to Ambion(R) Silencer(R) Negative Control #2 siRNA, then log10 transformed. A robust statistical measure of median absolute deviation (MAD) to standardize siRNA activities from each screen. Common Seed Analysis was used to help prioritize clean hits as opposed to those appearing to arise from seed based off-target effects. Candidate modulators were defined as the genes having a MAD score greater than 1.0 or less than -1.0.
row,Sequence,median seed-adjusted z-score
1,UACUGUCUCUAGUCUUUUUTT against SEC11B,1.04 (active)
2,GCUAGAACGGGAACGAAGATT against NEK10,-0.0464 (inactive)
3,CGCACGCUCUUCAAAUUCUTT against ADRA2A,-0.65 (inactive)
4,GAAGCGACUGUUUUAGAAATT against EIF4E3,0 (inactive)
5,GGUCCGUGACGAGAAGUUATT against RAB4A,0.0022 (inactive)
6,CAUCCUGCAGAGUAUCUAATT against EPHA5,-0.00876 (inactive)
7,GCUUCGUGCUAGAUAAAGATT against NOP14,-0.344 (inactive)
8,CAUCCGACAUUGAAGUUGATT against B2M,-0.367 (inactive)
9,CUGAUGCUCUGUAUCCCAATT against TNRC4,0.801 (inactive)
10,CAGUUGAUAUUCAUAAAGATT against ABI2,-0.0392 (inactive)
11,GUAGCUCAUUUGUAAGGAATT against ZNF578,-0.808 (inactive)
12,AGCUGGUUCACGACAUGAATT against TRIP6,1.03 (active)
13,GUGUAGACAUAGUCUAAAATT against ZNF532,-0.0289 (inactive)
14,GGACCAUUUAGAGAAGGUUTT against WARS2,0.21 (inactive)
15,GUGGGAAAGUCUAUGGAAATT against KLF9,0.767 (inactive)
16,GAGGCAAUAUGAAACGAGUTT against CKMT2,-0.862 (inactive)
17,AGAACAACGUGAAGGCACATT against TNPO2,0.0785 (inactive)
18,GUGGUGCAGUUUUUCGUAATT against THOC2,-1.22 (active)
19,GUCCGGUGUUUGAACCUGATT against ABHD2,-1.21 (active)
20,AGAACUUUGUGCACCGUGATT against ZAP70,-0.674 (inactive)
21,AUGUCACGCUGGUGCCCUATT against IFI30,0.401 (inactive)
22,GAAUCACUCUUUGACAACATT against SLC2A13,-0.0451 (inactive)
23,GCGAGUGUGAGAAAACAUUTT against ZFP3,0 (inactive)
24,GGACCCAAAUUCAGAAGAATT against ANKRA2,1.26 (active)
25,CAAGAGUUAUGGUCUGGGATT against GCM1,0.0197 (inactive)
26,CUGGUACAGUGAUCGGGAATT against PCDH12,0.0177 (inactive)
27,CCAUUGAUGGAGUCAGAUUTT against POLD2,0.97 (inactive)
28,GUAUAUGACUGUACACUCATT against AGPAT4,0.149 (inactive)
29,AGUGUACAAUCGAUAAAAATT against ESR2,-1.1 (active)
30,GCUCAUUGUACAUCUCAGATT against ZNF26,0 (inactive)
